The values that follow come from PubChem BioAssay (EPA / NIEHS).

Broadly, the AC50 is the concentration giving half of the maximal activity seen.

The structures appear in SMILES notation. Calls of active or inactive are those of the source. The calls were made as follows: active = hit-call score of the fitted dose curve at least 0.9, where 1 is the maximum; inactive = score below 0.9.

Read-out in assay [1]: Tissue Factor, F3 (gene 2152)
The assay is described as follows: BSK_CASM3C_TissueFactor: BioMAP Diversity Plus: CASM3C Assay for Tissue Factor Biomarker Activity (AID 2283052).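 Also: cell surface tissue factor protein level read by ELISA.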 To be noted: primary human coronary artery smooth muscle cells; actives raise or lower the signal.

Read-out in assay [2]: Interferon-gamma inducible Protein 10 (IP10), CXCL10 (gene 3627)
Nature of the assay: BSK_hDFCGF_IP10: BioMAP Diversity Plus: hDFCGF Assay for Interferon-gamma inducible Protein 10 (IP10) Biomarker Activity (AID 2283053). Conditions: primary human foreskin fibroblasts; actives raise or lower the signal. The method, boiled down: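 Primary foreskin fibroblasts, human; 24 h compound exposure; IP-10 by ELISA; bidirectional fit vs DMSO.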

Read-out in assay [3]: Urokinase-type plasminogen activator receptor (uPAR), PLAUR (gene 5329)
Nature of the assay: BSK_CASM3C_uPAR: BioMAP Diversity Plus: CASM3C Assay for Urokinase-type plasminogen activator receptor (uPAR) Biomarker Activity (AID 2283054).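 Also: cell-surface uPAR protein level quantified by ELISA.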 Conditions: primary human coronary artery smooth muscle cells; actives raise or lower the signal.

Read-out in assay [4]: Vascular cell adhesion molecule 1 (VCAM1), VCAM1 (gene 7412)
The assay is described as follows: BSK_CASM3C_VCAM1: BioMAP Diversity Plus: CASM3C Assay for Vascular cell adhesion molecule 1 (VCAM1) Biomarker Activity (AID 2283055).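 Also: VCAM-1 protein level quantified by ELISA on the cells.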 Conditions: primary human coronary artery smooth muscle cells; actives raise or lower the signal.

Read-out in assay [5]: Collagen III, COL3A1 (gene 1281)
Nature of the assay: BSK_hDFCGF_CollagenIII: BioMAP Diversity Plus: hDFCGF Assay for Collagen III Biomarker Activity (AID 2283056). Conditions: primary human foreskin fibroblasts; actives raise or lower the signal. The method, boiled down:
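hDFCGF primary human dermal fibroblasts; 24 h chemical exposure; collagen III by ELISA; bidirectional curve fit vs DMSO baseline (gain or loss of signal).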

Read-out in assay [6]: Epidermal growth factor receptor (EGFR), EGFR (gene 1956)
The assay is described as follows: BSK_hDFCGF_EGFR: BioMAP Diversity Plus: hDFCGF Assay for Epidermal growth factor receptor (EGFR) Biomarker Activity (AID 2283057). Conditions: primary human foreskin fibroblasts; actives raise or lower the signal. The method, boiled down:
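hDFCGF system, primary human foreskin fibroblasts; compound 24 h; EGFR measured by ELISA; DMSO = negative control/baseline; bidirectional fitting.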

Read-out in assay [7]: Interleukin-8 (IL8), CXCL8 (gene 3576)
The assay is described as follows: BSK_hDFCGF_IL8: BioMAP Diversity Plus: hDFCGF Assay for Interleukin-8 (IL8) Biomarker Activity (AID 2283058). Conditions: primary human foreskin fibroblasts; actives raise or lower the signal. The method, boiled down:
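ELISA read-out of IL-8 from primary human foreskin fibroblast cultures taken 24 h after dosing; values are bidirectional fits relative to DMSO vehicle.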

Assay [8] in a line: BSK_hDFCGF_Proliferation: Cell Proliferation Assessment in the BioMAP Diversity Plus: hDFCGF Assay (AID 2283059).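 Also: curves fitted for both rise and fall of signal versus DMSO baseline.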 Conditions: primary human foreskin fibroblasts. The method, boiled down: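 This proliferation readout used SRB total-protein staining of human foreskin fibroblasts […], normalized to DMSO with bidirectional curve fitting.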
Read-out in assay [9]: Macrophage colony-stimulating factor (MCSF), CSF1 (gene 1435)
Nature of the assay: BSK_hDFCGF_MCSF: BioMAP Diversity Plus: hDFCGF Assay for Macrophage colony-stimulating factor (MCSF) Biomarker Activity (AID 2283060). To be noted: primary human foreskin fibroblasts; actives raise or lower the signal. In short, it runs like this: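 ELISA read-out of M-CSF in human dermal foreskin fibroblast cultures, 24 h after chemical dosing; gain or loss of signal fitted bidirectionally relative to DMSO baseline.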

The nature of assay [10]: BSK_hDFCGF_SRB: Viability Assessment in the BioMAP Diversity Plus: hDFCGF Assay (AID 2283061).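 Also: cells exposed to compound for 24 h before the read.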 To be noted: primary human foreskin fibroblasts. The method, boiled down:
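Primary human foreskin fibroblasts; 24 h post-dose; fixed 10% TCA, stained 0.1% SRB, A560 read; total protein as overt cytotoxicity measure; curves fit bidirectionally vs DMSO control.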

Read-out in assay [11]: TIMP metallopeptidase inhibitor 1 (TIMP1), TIMP1 (gene 7076)
Nature of the assay: BSK_hDFCGF_TIMP1: BioMAP Diversity Plus: hDFCGF Assay for TIMP metallopeptidase inhibitor 1 (TIMP1) Biomarker Activity (AID 2283062). To be noted: primary human foreskin fibroblasts; actives raise or lower the signal. The method, boiled down:
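ELISA readout of TIMP-1 from human dermal foreskin fibroblast cultures 24 h post-dosing. Curves were fitted in both directions against DMSO baseline, with SRB total-protein staining in parallel cultures as a cytotoxicity check.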

Read-out in assay [12]: Monokine induced gamma interferon (MIG), CXCL9 (gene 4283)
The assay is described as follows: BSK_hDFCGF_MIG: BioMAP Diversity Plus: hDFCGF Assay for Monokine induced gamma interferon (MIG) Biomarker Activity (AID 2283063). Conditions: primary human foreskin fibroblasts; actives raise or lower the signal. In short, it runs like this:
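Fibroblasts (human foreskin, primary) dosed, 24 h, MIG by ELISA; fit bidirectional vs DMSO.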

Read-out in assay [13]: Matrix Metallopeptidase 1 (MMP1), MMP1 (gene 4312)
Nature of the assay: BSK_hDFCGF_MMP1: BioMAP Diversity Plus: hDFCGF Assay for Matrix Metallopeptidase 1 (MMP1) Biomarker Activity (AID 2283064). Conditions: primary human foreskin fibroblasts; actives raise or lower the signal. In short, it runs like this: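 Primary human foreskin fibroblasts in the hDFCGF system were dosed with test chemical, and MMP1 was measured by ELISA 24 h later. Values come from bidirectional curve fitting against the DMSO baseline.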

Read-out in assay [14]: Vascular cell adhesion molecule 1 (VCAM1), VCAM1 (gene 7412)
Nature of the assay: BSK_hDFCGF_VCAM1: BioMAP Diversity Plus: hDFCGF Assay for Vascular cell adhesion molecule 1 (VCAM1) Biomarker Activity (AID 2283065).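 As to AC50: VCAM-1 protein level quantified by ELISA after 24 h chemical exposure.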 Conditions: primary human foreskin fibroblasts; actives raise or lower the signal. In short, it runs like this:
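ELISA read-out of VCAM-1 on human skin fibroblasts, 24 h post-dose; gain or loss of signal fitted bidirectionally against DMSO baseline.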

Read-out in assay [15]: Plasminogen activator inhibitor-1 (PAI1), SERPINE1 (gene 5054)
The assay is described as follows: BSK_hDFCGF_PAI1: BioMAP Diversity Plus: hDFCGF Assay for Plasminogen activator inhibitor-1 (PAI1) Biomarker Activity (AID 2283066). To be noted: primary human foreskin fibroblasts; actives raise or lower the signal. In short, it runs like this:
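Primary dermal fibroblasts (human foreskin), hDFCGF system; compound 24 h; PAI-1 by ELISA; bidirectional fit vs DMSO control.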

Read-out in assay [16]: Interferon-gamma inducible Protein 10 (IP10), CXCL10 (gene 3627)
The assay is described as follows: BSK_KF3CT_IP10: BioMAP Diversity Plus: KF3CT Assay for Interferon-gamma inducible Protein 10 (IP10) Biomarker Activity (AID 2283068). To be noted: primary human keratinocytes with fibroblasts; actives raise or lower the signal. The method, boiled down:
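Signal is secreted/surface IP-10 by ELISA in a human primary skin co-culture of keratinocytes and foreskin fibroblasts, taken 24 h post-dosing; DMSO served as negative control.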

Assay [17] is described as follows: BSK_KF3CT_SRB: Viability Assessment in the BioMAP Diversity Plus: KF3CT Assay (AID 2283069).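 Also: total protein by sulforhodamine B staining as a cytotoxicity measure; read 24 h after compound addition.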 To be noted: primary human keratinocytes with fibroblasts. The method, boiled down:
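Human primary keratinocyte plus foreskin fibroblast co-culture exposed to chemicals for 24 h. Total protein measured by 0.1% sulforhodamine B staining after 10% TCA fixation, read at 560 nm; bidirectional fitting versus DMSO baseline.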

Read-out in assay [18]: Interleukin-1 alpha (IL1a), IL1A (gene 3552)
Nature of the assay: BSK_KF3CT_IL1a: BioMAP Diversity Plus: KF3CT Assay for Interleukin-1 alpha (IL1a) Biomarker Activity (AID 2283070). To be noted: primary human keratinocytes with fibroblasts; actives raise or lower the signal. The method, boiled down: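 Human keratinocyte plus foreskin fibroblast primary co-culture, sampled 24 h after chemical dosing. IL-1a measured by ELISA; responses fitted bidirectionally against DMSO baseline (negative control), so gain or loss of signal both count.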

Read-out in assay [19]: TIMP metallopeptidase inhibitor 2 (TIMP2), TIMP2 (gene 7077)
Nature of the assay: BSK_KF3CT_TIMP2: BioMAP Diversity Plus: KF3CT Assay for TIMP metallopeptidase inhibitor 2 (TIMP2) Biomarker Activity (AID 2283071). Conditions: primary human keratinocytes with fibroblasts; actives raise or lower the signal. The method, boiled down: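 Cells: human keratinocytes co-cultured with foreskin fibroblasts. Treat with chemical, 24 h. Measure TIMP-2 by ELISA; fit curves bidirectionally vs DMSO baseline.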

Consider `CC(C)(C)OOC(=O)c1ccccc1`, for which the outcome in [1], in [3], in assay [4], in assay [6], in [16] and in [17] was inactive. Also, the result in assay [18] and in assay [19] was inactive. Moreover, the AC50 in assay [2] is 33.2 µM (active); in [5], 35.1 µM (active); in assay [7], 34.3 µM (active); in assay [8], 20 µM (active); in assay [9] it was 34.1 µM (active); in assay [10], 30.9 µM (active). The AC50 in assay [11] was 11.9 µM (active); in assay [12] it was 35.1 µM (active); in assay [13] it was 20 µM (active); in assay [14] it was 32.9 µM (active); in [15], 7.15 µM (active).
On to `c1ccc(N=Nc2ccccc2)cc1`, for which the outcome in assay [1], in [2], in assay [3], in [4], in assay [5] and in [6] was inactive. For the same compound, the result in assay [7], in assay [8], in [9], in assay [10], in assay [11] and in assay [12] was inactive. Moreover, the result in [13], in assay [14], in assay [15], in assay [16], in assay [17] and in assay [18] was inactive. In addition, the result in assay [19] was inactive.
Turning to `CC(C)N(Cc1ccccc1)C(=O)C(C)(C)C`, the outcome in assay [1], in [2], in [3], in assay [4], in [5] and in assay [6] was inactive. For the same compound, the result in assay [7], in [8], in [9], in [10], in assay [11] and in [12] was inactive. In addition, the outcome in [13], in assay [14], in assay [15], in assay [16], in assay [17] and in assay [18] was inactive. The outcome in [19] was inactive.
For `O=[N+]([O-])C(Br)(CO)CO`, the outcome in [1] and in [3] was inactive. The AC50 in [2] was 28.5 µM (active); in assay [4], 28.1 µM (active); in [5] it was 36.7 µM (active); in assay [6] it was 36.4 µM (active); in assay [7], 37.2 µM (active); in assay [8] it was 2.66 µM (active). The AC50 is 26.6 µM (active) in assay [9]; 30.5 µM (active) in assay [10]; 32.9 µM (active) in assay [11]; 30.2 µM (active) in [12]; 32.3 µM (active) in [13]; 26.7 µM (active) in assay [14]. Further, the AC50 was 26.8 µM (active) in assay [15]; 34.9 µM (active) in assay [16]; 33.2 µM (active) in assay [17]; 32.5 µM (active) in [18]; 28.5 µM (active) in assay [19].
On to `Cc1ccc(N=C=O)cc1N=C=O`, for which the result in assay [1], in [2], in assay [3], in assay [4], in assay [5] and in assay [6] was inactive. Moreover, the outcome in [7], in assay [8], in assay [9], in assay [10], in [11] and in assay [12] was inactive. The outcome in assay [13], in assay [14], in [15], in [16], in [17] and in assay [18] was inactive. In addition, the result in [19] was inactive.
